DRD3 antagonist = qHTS of D3 Dopamine Receptor Antagonist: qHTS. D3R cells, DiscoveRx beta-arrestin luminescence, antagonist mode; active compounds read low. max response, negative = inhibition, %. 360,000 tested, 2.5% active. AID 652054, 2013; in the data active = max response below about -50%; inconclusive = no clear call, values can overlap the other calls; also: % is scaled to controls: 0 for no effect and ±100 for the full control effect
Target sequence (P35462 whole entry, looked up): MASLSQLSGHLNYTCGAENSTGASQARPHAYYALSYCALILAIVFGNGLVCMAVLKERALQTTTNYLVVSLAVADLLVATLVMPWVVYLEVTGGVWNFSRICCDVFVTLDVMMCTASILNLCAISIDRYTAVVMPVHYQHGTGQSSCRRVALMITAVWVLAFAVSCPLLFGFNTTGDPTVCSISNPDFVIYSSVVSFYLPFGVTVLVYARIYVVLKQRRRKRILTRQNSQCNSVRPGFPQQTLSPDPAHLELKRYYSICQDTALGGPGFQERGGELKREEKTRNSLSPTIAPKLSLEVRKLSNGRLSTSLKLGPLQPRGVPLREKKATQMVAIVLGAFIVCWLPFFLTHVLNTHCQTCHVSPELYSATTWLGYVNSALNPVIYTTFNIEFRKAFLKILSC
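Cells plated overnight at 1500 cells/well, then exposed to library compounds with dopamine controls for 90 minutes at 37 degrees C. DiscoveRx reagent added for 30–60 minutes at room temperature; luminescence read, quantitative HTS format.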
PI5P4K alpha inh = qHTS for Inhibitors of phosphatidylinositol 5-phosphate 4-kinase (PI5P4K); PI5P4Kalpha enzyme, ADP-Glo luminescence, 60 min; active compounds read low; max response, %; 330,000 tested, 1.2% active; AID 652105, 2013; active = max response of -50% or lower; inconclusive = between -30% and -50%; inactive = -30% or higher; also: value at the top dose of about 77 µM; % is scaled to controls: 0 for no effect and ±100 for the full control effect
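Single end-point luminescence (ADP-Glo) quantified ADP from PI5P4Kalpha turnover; ATP 5 microM final, 1 h at RT, 0.1% CHAPS and 0.28 mM EGTA in HEPES pH 7.4.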
PI4K2A block = qHTS for small molecular inhibitors of PI4K2A. activity change, negative = inhibition, % at 76.9 µM. purified PI4K2A, ADP-Glo luminescence, 1 h; active compounds read low. Phosphatidylinositol 4-kinase type 2-alpha (Homo sapiens), Q9BTU6. AID 1346378, 2018. 420,000 tested, 0.13% active; in the data active = activity change below about -50%; inconclusive = mostly about -30% to -49%;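 also: -100% = wells without enzyme as full effect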
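PI4K2A activity was measured by ADP-Glo luminescence: enzyme (4 ug/mL stock) and phosphatidylinositol (1.2 mM stock) in Tris pH 7.5/MgCl2/EGTA/Triton X-100 buffer were reacted with ATP (300 microM stock) for one hour at ambient temperature.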
DRD3 agonist = qHTS of D3 Dopamine Receptor Agonist: qHTS | 410,000 tested, 0.58% active | D(3) dopamine receptor (Homo sapiens), P35462 | D3R DiscoveRx beta-arrestin cells, luminescence, 90 min | max activation, %; in the data active = max activation above about 30%; also: 0% is about no effect
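Agonist-mode cell screen: cells plated at 1500/well and incubated overnight at 37 °C, then exposed to library compounds for 90 min at 37 °C. Detection reagent was added for 30–60 min at room temperature, and luminescence was read.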
LDHA block = qHTS assay for inhibitors of human lactate dehydrogenase. L-lactate dehydrogenase A chain (Homo sapiens), P00338. purified LDHA, NADH/diaphorase-resazurin fluorescence; active compounds read low. activity change, % (values are at about 110 or 230 µM). 480,000 tested, 0.15% active. AID 1347041, 2019; in the data active = activity change below about -30%; inconclusive = mostly about -25% to -30%;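 also: plate controls were DMSO wells for no effect and wells without enzyme for full effect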
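Remaining NADH was detected by diaphorase (0.133 mg/mL) converting 37 µM resazurin to fluorescent resorufin, read at 0 and 20 minutes. The preceding 5-minute room-temperature reaction used 2 nM LDHA, 0.2 mM sodium pyruvate and 0.06 mM NADH at pH 7.4.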
Active calls of the source: *; ? = inconclusive; nt = no result given. An excerpt weighted towards active compounds, which were near 3.3% of everything screened.

SMILES	DRD3 antagonist	PI5P4K alpha inh	PI4K2A block	DRD3 agonist	LDHA block
CC(=O)N1N=C(c2cccs2)CC1c1cccc([N+](=O)[O-])c1 (stereo not given)	-60*	4	-4	-12	-3
Cc1ccc(NN2C(=O)C=C(c3ccc(Cl)cc3)C2=O)cc1	-53*	-11	18	-1	-2
CCOc1ccc(CN2CCN(C(=O)c3ccco3)CC2)cc1	0	0	2	25	?
CCC(/C=C1\Sc2ccc(OC)cc2N1CCO)=C\c1sc2ccc(OC)cc2[n+]1CCO	?	-78*	-29	-6	11
CN1CCCN(C(=O)c2cc3c(s2)CCCC3)CC1	-56*	1	-1	-21	1
O=C(N/N=C/c1cc(Br)ccc1O)C(=O)Nc1ccccc1OC(F)(F)C(F)F	14	nt	0	49*	0
C=CCc1ccccc1OCC(O)CN1CCN(c2ccccc2F)CC1 (stereo not given)	?	2	2	28	-4
O=C1NC(=Nc2ccccc2)S/C1=C\c1ccccc1	6	-8	5	-14	-2
CSc1nc2n(n1)C(C(=O)Nc1ccccc1C(F)(F)F)CC(=O)N2 (stereo not given)	nt	nt	nt	nt	-3
CC(C)(C)OC(=O)C[C@@H]1C/C=C\C[C@@H](CC(=O)N(CCO)Cc2ccccc2)C(=O)N2CCC[C@@H]2COC1=O	7	-8	3	35*	-3
CCOC(=O)c1ccc(NC(=O)C2CC(=O)NC(N3CCN(c4ccccc4)CC3)=N2)cc1 (stereo not given)	nt	nt	nt	nt	0
Fc1ccc(N=c2ssnc2Cl)c(F)c1	6	-62*	-8	8	-3
CCCCn1c(N)c(N(CCC(C)C)C(=O)c2cc(-c3ccco3)nc3ccccc23)c(=O)[nH]c1=O	4	-70*	-7	1	-10
COc1ccc(C2NC(=O)C(C#N)=C(S)N2c2ccc(C)cc2)cc1OC (stereo not given)	1	-6	-2	-4	-1
O=C(CNC(=O)c1nc[nH]c1C(=O)N1CCc2ccccc2C1)OCc1ccccc1	54	3	-3	40*	3
CN(C)CCN1CCC(CN)CC1	nt	nt	nt	nt	7
CCC(C)NC(=O)Nc1ccc(Br)cc1 (stereo not given)	-23	-8	0	-12	1
CCOC(=O)NNc1ccc2nonc2c1[N+](=O)[O-]	-5	-65*	?	-3	7
CCN(CCCNC(=O)CN1N=C(c2ccccc2)CCC1=O)c1cccc(C)c1	nt	nt	-9	41*	16
CCc1ccc2c(CN3CCN(S(=O)(=O)c4ccccc4F)CC3)cc(=O)oc2c1	4	-2	8	-9	2
COc1ccccc1C(=O)NC(=O)CSc1nnc(N)s1	-6	-60*	4	4	-3
C=CCN(c1ccccc1)S(=O)(=O)c1cccc(C(=O)O)c1	?	-1	3	1	-1
COc1ccc2c(c1OC)C(=O)OC2CC(=O)c1ccc(O)cc1 (stereo not given)	0	-20	0	0	-11
COc1ccc(F)cc1-c1cc(C(=O)NCc2ccc(C(F)(F)F)cc2)[nH]n1	-73*	2	3	-21	-5
COc1cccc(CNC(=O)N2CCN(C(=O)c3ccccc3)CC2)c1	nt	nt	nt	nt	6
SMILES	DRD3 antagonist	PI5P4K alpha inh	PI4K2A block	DRD3 agonist	LDHA block
CCOc1ccc(C2C(C#N)=C(N)SC(N)=C2C#N)cc1OCC	?	-51*	-5	-2	0
COc1ccc2nc(-c3ccccc3)nc(SCC(=O)NCC3CCCO3)c2c1 (stereo not given)	0	4	-10	33*	-15
CCn1c(=S)sc2c(=O)n(CC(=O)Nc3ccccc3)c(C)nc21	-29	-3	1	-8	0
Cc1ccc(NC(=S)NNC(=S)Nc2cccc(C(F)(F)F)c2)cc1	-28	-29	17	1	-3
Cc1cc(C)cc(-n2ccnc2SC2CCCCC2=O)c1 (stereo not given)	nt	nt	nt	nt	5
COc1ccc(NC(=O)CN(C)C(=O)c2cc3c(s2)CCC3)cc1	12	-69*	-17	4	0

Compound activity deposited in PubChem BioAssay by National Center for Advancing Translational Sciences (NCATS).
